Laboratory results as given in the supplement of paper PMC4466140.

Experiments:
Assay in all cases: SPOT peptide array binding signal intensity (averaged, normalized) (arbitrary units (background-subtracted, floor 0; scale differs between SH3 domains)); higher = stronger binding of the SH3 domain to the peptide
AgAbp1 = target: AgAbp1
Outline: (§1)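 Peptides were synthetic 15-mers on cellulose membranes, with every cysteine replaced by serine. They were incubated overnight at 4°C with GST-SH3 domains from four yeast species at 10 μg/ml in TBS-based blocking buffer. Binding signal, the replicate-averaged normalized and background-subtracted spot intensity, is in arbitrary units that differ between domains.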

AgBbc1 = target: AgBbc1
Outline: as §1

AgBem1-D1 = target: AgBem1-D1
Outline: as §1

AgBzz1-D1 = target: AgBzz1-D1
Outline: as §1

AgBzz1-D2 = target: AgBzz1-D2
Outline: as §1

AgCyk3 = target: AgCyk3
Outline: as §1

AgFus1 = target: AgFus1
Outline: as §1

AgHof1 = target: AgHof1
Outline: as §1

AgHse1 = target: AgHse1
Outline: as §1

AgLsb1 = target: AgLsb1
Outline: as §1

AgLsb4 = target: AgLsb4
Outline: as §1

AgMyo5 = target: AgMyo5
Outline: as §1

AgNbp2 = target: AgNbp2
Outline: as §1

AgRvs167 = target: AgRvs167
Outline: as §1

AgSho1 = target: AgSho1
Outline: as §1

AgSla1-D1-D2 = target: AgSla1-D1-D2
Outline: as §1

AgSla1-D3 = target: AgSla1-D3
Outline: as §1

CaAbp1-D1 = target: CaAbp1-D1
Outline: as §1

CaAbp1-D2 = target: CaAbp1-D2
Outline: as §1

CaBbc1 = target: CaBbc1
Outline: as §1

CaBem1-D1 = target: CaBem1-D1
Outline: as §1

CaBzz1-D1 = target: CaBzz1-D1
Outline: as §1

CaBzz1-D2 = target: CaBzz1-D2
Outline: as §1

CaCyk3 = target: CaCyk3
Outline: as §1

CaFus1 = target: CaFus1
Outline: as §1

CaHof1 = target: CaHof1
Outline: as §1

CaHse1 = target: CaHse1
Outline: as §1

CaLsb1 = target: CaLsb1
Outline: as §1

CaLsb4 = target: CaLsb4
Outline: as §1

CaMyo5 = target: CaMyo5
Outline: as §1

CaNbp2 = target: CaNbp2
Outline: as §1

CaRvs167 = target: CaRvs167
Outline: as §1

CaRvs167-3 = target: CaRvs167-3
Outline: as §1

CaSho1 = target: CaSho1
Outline: as §1

CaSla1-D1-D2 = target: CaSla1-D1-D2
Outline: as §1

CaSla1-D3 = target: CaSla1-D3
Outline: as §1

ScAbp1 = target: ScAbp1
Outline: as §1

ScBbc1 = target: ScBbc1
Outline: as §1

ScBem1-D1 = target: ScBem1-D1
Outline: as §1

ScBzz1-D1 = target: ScBzz1-D1
Outline: as §1

ScBzz1-D2 = target: ScBzz1-D2
Outline: as §1

ScCyk3 = target: ScCyk3
Outline: as §1

ScFus1 = target: ScFus1
Outline: as §1

ScHof1 = target: ScHof1
Outline: as §1

ScHse1 = target: ScHse1
Outline: as §1

ScLsb1 = target: ScLsb1
Outline: as §1

ScLsb2 = target: ScLsb2
Outline: as §1

ScLsb3 = target: ScLsb3
Outline: as §1

ScLsb4 = target: ScLsb4
Outline: as §1

ScMyo3 = target: ScMyo3
Outline: as §1

ScMyo5 = target: ScMyo5
Outline: as §1

ScNbp2 = target: ScNbp2
Outline: as §1

ScPex13 = target: ScPex13
Outline: as §1

ScRvs167 = target: ScRvs167
Outline: as §1

ScSho1 = target: ScSho1
Outline: as §1

ScSla1-D1-D2 = target: ScSla1-D1-D2
Outline: as §1

ScSla1-D3 = target: ScSla1-D3
Outline: as §1

SpAbp1-D1 = target: SpAbp1-D1
Outline: as §1

SpBbc1 = target: SpBbc1
Outline: as §1

SpBzz1-D1 = target: SpBzz1-D1
Outline: as §1

SpBzz1-D2 = target: SpBzz1-D2
Outline: as §1

SpCyk3 = target: SpCyk3
Outline: as §1

SpHof1 = target: SpHof1
Outline: as §1

SpHof1-2 = target: SpHof1-2
Outline: as §1

SpHof1-3 = target: SpHof1-3
Outline: as §1

SpHse1 = target: SpHse1
Outline: as §1

SpLsb1 = target: SpLsb1
Outline: as §1

SpLsb4 = target: SpLsb4
Outline: as §1

SpMyo1 = target: SpMyo1
Outline: as §1

SpNbp2 = target: SpNbp2
Outline: as §1

SpPex13 = target: SpPex13
Outline: as §1

SpRvs167 = target: SpRvs167
Outline: as §1

SpSla1-D1-D2 = target: SpSla1-D1-D2
Outline: as §1

SpSla1-D3 = target: SpSla1-D3
Outline: as §1

B1: unnamed (peptide)
chain: SSAAPPPPPRRATPE
- SPOT peptide array binding signal intensity (AgAbp1): 0.5
- SPOT peptide array binding signal intensity (AgBbc1): 602
- SPOT peptide array binding signal intensity (AgBem1-D1): ≤ 0
- SPOT peptide array binding signal intensity (AgBzz1-D1): 122
- SPOT peptide array binding signal intensity (AgBzz1-D2): 18
- SPOT peptide array binding signal intensity (AgCyk3): ≤ 0
- SPOT peptide array binding signal intensity (AgFus1): 4
- SPOT peptide array binding signal intensity (AgHof1): 0.5
- SPOT peptide array binding signal intensity (AgHse1): 11
- SPOT peptide array binding signal intensity (AgLsb1): 355
- SPOT peptide array binding signal intensity (AgLsb4): 1120
- SPOT peptide array binding signal intensity (AgMyo5): 8
- SPOT peptide array binding signal intensity (AgNbp2): 0.5
- SPOT peptide array binding signal intensity (AgRvs167): 446
- SPOT peptide array binding signal intensity (AgSho1): 3
- SPOT peptide array binding signal intensity (AgSla1-D1-D2): 1
- SPOT peptide array binding signal intensity (AgSla1-D3): 12
- SPOT peptide array binding signal intensity (CaAbp1-D1): 28.5
- SPOT peptide array binding signal intensity (CaAbp1-D2): 23
- SPOT peptide array binding signal intensity (CaBbc1): 268
- SPOT peptide array binding signal intensity (CaBem1-D1): ≤ 0
- SPOT peptide array binding signal intensity (CaBzz1-D1): 1350
- SPOT peptide array binding signal intensity (CaBzz1-D2): 293
- SPOT peptide array binding signal intensity (CaCyk3): ≤ 0
- SPOT peptide array binding signal intensity (CaFus1): 134
- SPOT peptide array binding signal intensity (CaHof1): 31
- SPOT peptide array binding signal intensity (CaHse1): 6
- SPOT peptide array binding signal intensity (CaLsb1): 0.5
- SPOT peptide array binding signal intensity (CaLsb4): 3810
- SPOT peptide array binding signal intensity (CaMyo5): 0.5
- SPOT peptide array binding signal intensity (CaNbp2): 1
- SPOT peptide array binding signal intensity (CaRvs167): 349
- SPOT peptide array binding signal intensity (CaRvs167-3): 0.5
- SPOT peptide array binding signal intensity (CaSho1): ≤ 0
- SPOT peptide array binding signal intensity (CaSla1-D1-D2): 1870
- SPOT peptide array binding signal intensity (CaSla1-D3): 0.25
- SPOT peptide array binding signal intensity (ScAbp1): 3
- SPOT peptide array binding signal intensity (ScBbc1): 0.5
- SPOT peptide array binding signal intensity (ScBem1-D1): ≤ 0
- SPOT peptide array binding signal intensity (ScBzz1-D1): 24
- SPOT peptide array binding signal intensity (ScBzz1-D2): 5
- SPOT peptide array binding signal intensity (ScCyk3): 1
- SPOT peptide array binding signal intensity (ScFus1): ≤ 0
- SPOT peptide array binding signal intensity (ScHof1): 7
- SPOT peptide array binding signal intensity (ScHse1): ≤ 0
- SPOT peptide array binding signal intensity (ScLsb1): 315
- SPOT peptide array binding signal intensity (ScLsb2): 49.5
- SPOT peptide array binding signal intensity (ScLsb3): 3110
- SPOT peptide array binding signal intensity (ScLsb4): 711
- SPOT peptide array binding signal intensity (ScMyo3): 124
- SPOT peptide array binding signal intensity (ScMyo5): 83.8
- SPOT peptide array binding signal intensity (ScNbp2): 36
- SPOT peptide array binding signal intensity (ScPex13): 300
- SPOT peptide array binding signal intensity (ScRvs167): 1890
- SPOT peptide array binding signal intensity (ScSho1): 3
- SPOT peptide array binding signal intensity (ScSla1-D1-D2): 1390
- SPOT peptide array binding signal intensity (ScSla1-D3): ≤ 0
- SPOT peptide array binding signal intensity (SpAbp1-D1): 160
- SPOT peptide array binding signal intensity (SpBbc1): ≤ 0
- SPOT peptide array binding signal intensity (SpBzz1-D1): 757
- SPOT peptide array binding signal intensity (SpBzz1-D2): 142
- SPOT peptide array binding signal intensity (SpCyk3): 2.5
- SPOT peptide array binding signal intensity (SpHof1): 10.2
- SPOT peptide array binding signal intensity (SpHof1-2): 33.5
- SPOT peptide array binding signal intensity (SpHof1-3): 366
- SPOT peptide array binding signal intensity (SpHse1): 10.5
- SPOT peptide array binding signal intensity (SpLsb1): 101
- SPOT peptide array binding signal intensity (SpLsb4): 2800
- SPOT peptide array binding signal intensity (SpMyo1): 876
- SPOT peptide array binding signal intensity (SpNbp2): ≤ 0
- SPOT peptide array binding signal intensity (SpPex13): ≤ 0
- SPOT peptide array binding signal intensity (SpRvs167): 1860
- SPOT peptide array binding signal intensity (SpSla1-D1-D2): 62
- SPOT peptide array binding signal intensity (SpSla1-D3): 0.5
